This is an account of results in PubChem BioAssay (NCATS).

Values joined by “and” are separate entries in the source; they are usually repeats but may differ in a detail not shown here. Equal entries are not always repeated. Records with an inconclusive call do not appear. A call without a number means that no potency is given here. Some compounds were tested as several samples or in several runs, with calls that do not always agree. Active and inactive are the calls of the source. Unless noted, calls follow the shape of the dose curve; as a rule, active = well fitted curve in the direction sought with a large enough effect; inconclusive = small, poorly fitted or top-dose-only effect, or another doubt; inactive = no such curve, though single readings can be large; an effect the other way counts as inactive or inconclusive.

Test [1] can be described thus: Primary qHTS for small molecule stabilizers of the endoplasmic reticulum resident proteome: Secreted ER Calcium Modulated Protein (SERCaMP) assay (AID 1508630). Also: potency is read from the fitted curve at half-maximal effect. The method, boiled down: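 GLuc-SERCaMP-expressing SH-SY5Y cells, pretreated 16 h with compound, are challenged with thapsigargin to empty ER calcium stores; after 4 h, coelenterazine is added directly to the medium and luminescence is imaged.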
(In general: qHTS replaces the single test concentration by a dilution series.)

The nature of test [2]: Confirmatory qHTS for small molecule stabilizers of the endoplasmic reticulum resident proteome: Secreted ER Calcium Modulated Protein (SERCaMP) assay (AID 1508628). Also: nearly all actives have a fitted effect of over 40% in size. Also: potency is read from the fitted curve at half-maximal effect. The method, boiled down:
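We seeded SH-SY5Y-GLuc-SERCaMP cells, added compounds (three concentrations in the primary run, eleven up to 76.6 uM in confirmation), incubated 16 h, depleted ER calcium with thapsigargin, and read luciferase 4 h later.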

A short description of test [3]: Cell Viability qHTS for small molecule stabilizers of the endoplasmic reticulum resident proteome (AID 1508629).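 Also: compound exposure about 46 h in total before the viability read.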 Also: potency is read from the fitted curve at half-maximal effect.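 As to max response: human SH-SY5Y neuroblastoma cells carrying the GLuc-SERCaMP reporter.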 As to conditions: cell viability counter-screen, 100 nM thapsigargin for final 4 h.
A short description of test [4]: A High-Content qHTS Against Drug Library for the Identification of Small Molecules that Inhibit DYT1 Early Onset Primary Dystonia-Associated Cell Pathology (AID 1645839; calls by dose curve; also: series mostly up to about 46 µM). Summed up: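 Flp-In T-REx 293 cells with tetracycline-inducible EGFP-delE hTOR1A (WT EGFP-hTOR1A as reference), 800 cells/well; compound added with tetracycline, 48 h at 37 C. Fixed, permeabilized cells imaged; %pathology (punctate TorsinA) primary, cell count counterscreen.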

Test [5] has as its target Cytochrome P450 2C9 (Homo sapiens) (UniProt P11712). The test can be described thus: Cytochrome P450 family 2 subfamily C member 9 (CYP2C9) small molecule antagonists: luciferase biochemical (cell-free) qHTS assay (AID 1645842; active = well fitted curve in the direction sought with a large enough effect in the repeat runs; an effect the other way counts as inactive or inconclusive; also: nearly all actives have a fitted effect of over 55% in size; also: potency is read from the fitted curve at half-maximal effect). The method, boiled down:
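Luminescence, after 20 min with luciferin detection reagent, reflected CYP2C9 turnover during a 1 h NADPH-driven reaction at 37C. Enzyme-substrate mix contained 0.4% bovine serum albumin and was preincubated with compound 10 min at room temperature.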

The target of the next test is Papain (Carica papaya) (UniProt P00784). In words: Primary qHTS assay for inhibitors of the protease papain (AID 1645873).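 Also: papain turnover of Z-FR-AMC read as the AMC fluorescence gain over 10 min; series mostly up to about 50 µM.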
Test [6] can be described thus: Primary qHTS for inhibitors of nuclear receptor binding SET domain protein 2 (NSD2) in an isogenic RCH-ACV NSD2 p.E1099K mutant (9B) (AID 1645876). Also: nearly all actives have a fitted effect of over 70% in size. Also: potency is read from the fitted curve at half-maximal effect.
Test [7] has as its target Cytochrome P450 2D6 (Homo sapiens) (UniProt P10635). In words: Cytochrome P450 family 2 subfamily D member 6 (CYP2D6) small molecule antagonists: luciferase biochemical (cell-free) qHTS assay (AID 1645840; active = well fitted curve in the direction sought with a large enough effect in the repeat runs; an effect the other way counts as inactive or inconclusive; also: nearly all actives have a fitted effect of over 55% in size; also: potency is read from the fitted curve at half-maximal effect). Summed up:
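P450-Glo luminescent screen: recombinant CYP2D6 enzyme–proluciferin substrate mix preincubated with compound 10 min at room temperature, then NADPH regeneration added for 1 h at room temperature. Detection reagent added for 20 min; luciferin light read as relative luminescence units.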

Cytochrome P450 2D6 (Homo sapiens), sequence (P10635 whole entry, looked up): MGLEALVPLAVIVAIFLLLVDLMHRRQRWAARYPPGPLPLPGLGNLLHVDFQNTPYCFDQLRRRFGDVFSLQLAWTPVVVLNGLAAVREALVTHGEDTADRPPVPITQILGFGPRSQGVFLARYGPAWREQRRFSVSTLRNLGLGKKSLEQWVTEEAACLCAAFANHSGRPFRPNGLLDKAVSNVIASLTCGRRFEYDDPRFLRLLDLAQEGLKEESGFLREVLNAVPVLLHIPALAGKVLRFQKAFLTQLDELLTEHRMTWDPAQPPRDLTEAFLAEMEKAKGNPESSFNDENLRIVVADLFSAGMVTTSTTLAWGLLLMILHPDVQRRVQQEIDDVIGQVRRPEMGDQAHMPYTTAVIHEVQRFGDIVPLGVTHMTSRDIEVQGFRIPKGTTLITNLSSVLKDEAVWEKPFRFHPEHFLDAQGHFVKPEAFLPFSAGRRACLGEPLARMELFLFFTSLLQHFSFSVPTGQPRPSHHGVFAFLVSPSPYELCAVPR
Papain (Carica papaya), sequence (P00784 whole entry, looked up, the tested form may be a part): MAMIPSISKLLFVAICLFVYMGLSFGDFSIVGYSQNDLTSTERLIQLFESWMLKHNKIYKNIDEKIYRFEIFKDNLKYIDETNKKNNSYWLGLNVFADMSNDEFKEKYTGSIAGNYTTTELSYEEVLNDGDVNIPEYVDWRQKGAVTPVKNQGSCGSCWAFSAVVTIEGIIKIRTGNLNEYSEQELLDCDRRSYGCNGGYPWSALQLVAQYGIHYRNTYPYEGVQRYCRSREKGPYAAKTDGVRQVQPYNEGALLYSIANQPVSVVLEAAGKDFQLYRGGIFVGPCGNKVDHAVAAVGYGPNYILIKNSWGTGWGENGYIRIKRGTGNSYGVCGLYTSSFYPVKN
Cytochrome P450 2C9 (Homo sapiens), sequence (P11712 whole entry, looked up): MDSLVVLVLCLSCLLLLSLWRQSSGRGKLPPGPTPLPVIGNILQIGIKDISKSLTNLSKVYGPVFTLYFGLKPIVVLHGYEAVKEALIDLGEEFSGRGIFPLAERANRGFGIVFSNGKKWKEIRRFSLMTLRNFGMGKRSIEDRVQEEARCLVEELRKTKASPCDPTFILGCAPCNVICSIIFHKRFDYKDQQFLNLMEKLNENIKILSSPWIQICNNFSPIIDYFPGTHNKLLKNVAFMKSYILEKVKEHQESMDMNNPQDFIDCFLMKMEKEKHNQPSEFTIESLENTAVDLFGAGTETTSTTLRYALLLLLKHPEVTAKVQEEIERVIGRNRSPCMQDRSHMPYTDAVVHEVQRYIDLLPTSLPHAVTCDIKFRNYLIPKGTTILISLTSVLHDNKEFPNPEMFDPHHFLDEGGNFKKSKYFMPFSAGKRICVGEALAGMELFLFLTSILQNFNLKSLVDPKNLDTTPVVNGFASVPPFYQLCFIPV

As to `CCOC1OC(=O)C[C@H]1NC(=O)[C@@H]1CCCN1C(=O)[C@@H](NC(=O)c1ccc(N)c(Cl)c1)C(C)(C)C` (stereo partly specified), the Potency entry in test [1] was “inactive”.
On the same count and under the same terms, the result for `O=C1c2c(O)cc(O)cc2O[C@H](c2cc(O)c(O)c(O)c2)[C@H]1O` reads “inactive”.
Regarding `O=c1ccn([C@@H]2O[C@H](CO)[C@H](O)[C@H]2O)c(=O)[nH]1`, the Potency entry in test [2] was “inactive”.
Turning to `Cc1ccc(C(C)(O)c2nc3ccccc3s2)c(C)c1` (stereo unspecified), the Potency result in test [1] was “inactive”.
The same measure, in the same setting: the result for `Cc1ccc(/C=N/NC(=O)c2ccccc2Oc2ccccc2)o1` reads “inactive”.
Still for that read-out and setting: under `O=C(NOCC(O)CO)c1cc(Br)c(F)c(F)c1Nc1ccc(I)cc1F` (stereo unspecified) stands “inactive”.
Still for that read-out and setting: the result for `CNC(=O)c1ccccc1Sc1ccc2c(C=Cc3ccccn3)n[nH]c2c1` reads “inactive”.
With `Cc1nnc(C(C)C)n1C1C[C@H]2CC[C@@H](C1)N2CC[C@H](NC(=O)C1CCC(F)(F)CC1)c1ccccc1` (stereo partly specified), in test [1], the Potency entry is “inactive”.
Still for that read-out and setting: under `CC(C)C[C@H](CC(=O)O)C(=O)N[C@@H](Cc1c[nH]c2ccccc12)C(=O)N[C@@H](C)c1ccccc1` stands “inactive”.
Same read-out and setting: the result for `C[C@]12CC[C@@H]3c4ccc(O)cc4CC[C@H]3[C@H]1C[C@@H](O)[C@H]2O` reads “inactive”; that for `CN1[C@@H]2CCC[C@@H]1CC(NC(=O)c1nn(C)c3ccccc13)C2` (stereo partly specified), “inactive”.
The same measure, in the same setting: the result for `OC[C@H]1O[C@@H](Oc2cc(O)cc(C=Cc3ccc(O)cc3)c2)[C@H](O)[C@@H](O)[C@H]1O` reads “inactive”; that for `CC1(C)CCC[C@@]2(C)[C@@H]1CC[C@@]1(C)OC(=O)C[C@H]21`, “inactive”; that for `C[N+]1(C)[C@@H]2CC(OC(=O)[C@H](CO)c3ccccc3)C[C@H]1[C@H]1O[C@@H]12` (stereo partly specified), “inactive”.
As to `Nc1ncnc2c1ncn2[C@@H]1O[C@H](CO)C[C@@H]1O`, in test [3], the max response was 15.2% (inactive). Besides, in test [1], the Potency result is “inactive”.
For the compound `CC(C)(C)OC(=O)N[C@H]1CCCCCC=C[C@@H]2C[C@@]2(C(=O)NS(=O)(=O)C2CC2)NC(=O)[C@@H]2C[C@@H](OC(=O)N3Cc4cccc(F)c4C3)CN2C1=O`, in test [1], the Potency result was “inactive”.
For the compound `CCN(CC)CCOC(=O)c1ccc(N)cc1`, the Potency result in test [2], in test [1], in test [4], in test [5] and in test [6] was “inactive” in each case. The outcome with Papain (Carica papaya) was inactive.
As for `CC1=C(/C=C/C(C)=C/C=C/C(C)=C/C(=O)Nc2ccc(O)cc2)C(C)(C)CCC1`, the Potency result was “inactive and 31.6 µM (active)” in test [2]; 2750 nM (active) in test [5]; 1.88 µM (active) and 2.95 µM (active) in test [6]. The max response in test [3] was 14.9% (inactive). Besides, the Potency entry in test [1] was “inactive”. In the test with Papain (Carica papaya), the result was inactive.
Turning to `CC(=NNC(=S)N1CCC1)c1ccccn1`, in test [1], the Potency result is “inactive”.
For `O=C(Nc1cccc(Br)c1)c1cccc(S(=O)(=O)N2CCCCCC2)c1`, the Potency entry in test [1] is “inactive”.
Still for that read-out and setting: the result for `O=C1NC(=O)C(=Cc2cccc(C(F)(F)F)c2)S1` reads “inactive”; that for `CCC(=O)O[C@]1(C(=O)CO)CC[C@H]2[C@@H]3CCC4=CC(=O)CC[C@]4(C)[C@@H]3CC[C@@]21C`, “inactive”.
On the same count and under the same terms, the result for `O=C(CCc1ccc(O)cc1)c1c(O)cc(O)cc1O[C@@H]1O[C@H](CO)[C@H](O)[C@H](O)[C@H]1O` reads “inactive”.
Still for that read-out and setting: the result for `CC(C)(C(=O)NCC(F)(F)C(F)(F)F)C(=O)N[C@@H]1C(=O)Nc2ccccc2-c2ccccc21` reads “inactive”.
Consider `NC[C@@H]1O[C@@H](O[C@H]2[C@@H](O)[C@H](O[C@@H]3[C@@H](O)[C@@H](N)C[C@H](N)[C@H]3O[C@H]3O[C@H](CN)[C@@H](O)[C@@H](O)[C@H]3N)O[C@H]2CO)[C@H](N)[C@@H](O)[C@@H]1O`, for which the Potency result in test [1] was “inactive”.
Take `CCC(=O)NC[C@H](Cc1ccc(OCCc2nc(-c3ccccc3)oc2C)cc1)NC(C)=CC(=O)c1ccc(C(F)(F)F)cc1`: in test [1], the Potency entry is “inactive”.
In the case of `Cn1cc(C=C2C(=O)Nc3cccnc32)c2ccccc21`, the max response in test [3] was 16.6% (inactive).
Consider `CN(C)CCC(c1ccccc1)c1ccccn1` (stereo unspecified), for which the Potency result in test [2], in test [1], in test [4] and in test [6] was “inactive” in each case. The call with Papain (Carica papaya) was inactive.
Consider `CC1(C)O[C@H]2C[C@@H]3[C@H]4CCC5=CC(=O)C=C[C@]5(C)[C@@]4(F)[C@@H](O)C[C@]3(C)[C@]2(C(=O)CO)O1`, for which the Potency entry in test [1] was “inactive”.
Still for that read-out and setting: the result for `CC[C@H]1OC(=O)[C@H](C)[C@@H](O[C@H]2C[C@@](C)(OC)[C@@H](O)[C@H](C)O2)[C@H](C)[C@@H](O[C@@H]2O[C@H](C)C[C@H](N(C)C)[C@@H]2O)[C@](C)(O)C[C@@H](C)CN(C)[C@H](C)[C@@H](O)[C@]1(C)O` reads “inactive”; that for `COc1cc(O)c2c(c1)C(=O)c1cc(C)cc(O)c1C2=O`, “inactive”.
For `O=C1c2ccccc2-[n+]2ccc3c([nH]c4ccccc43)c21`, the Potency is 20000 nM (active) in test [2], 1000 nM (active) in test [3], 10600 nM (active) in test [1] and 1.32 µM (active) in test [6].
`Cc1[nH]c(C=C2C(=O)Nc3ccc(S(=O)(=O)Cc4c(Cl)cccc4Cl)cc32)c(C)c1C(=O)N1CCC[C@H]1CN1CCCC1`: the Potency result in test [1] is “inactive”.
On to `O=C(O)c1ccc(-c2cc3cccnc3c(-c3ccc4nonc4c3)n2)cc1`, for which, in test [1], the Potency entry is “inactive”.
As for `C[C@H]1[C@H](NC(=O)C(=NOC(C)(C)C(=O)O)c2csc(N)n2)C(=O)N1S(=O)(=O)O`, in test [1], the Potency result is “inactive”.
On to `N#CC(=C(N)Sc1ccccc1N)C(C#N)=C(N)Sc1ccccc1N`, for which the Potency entry in test [1] is “inactive”.
For the compound `CC(=O)c1ccc(S(=O)(=O)NC(=O)NC2CCCCC2)cc1`, the Potency result in test [1], in test [4], in test [7] and in test [6] was “inactive” each time. Also, the call with Papain (Carica papaya) was inactive.
With `CC=CC(=O)N(CC)c1ccccc1C`, the Potency entry in test [1] was “inactive”.
Still for that read-out and setting: the result for `CC1(C)S[C@H]2[C@H](NC(=O)[C@@H](N)c3ccc(O)cc3)C(=O)N2[C@@H]1C(=O)O` reads “inactive”; that for `CON=C(C(=O)N[C@@H]1C(=O)N2C(C(=O)OCOC(=O)C(C)(C)C)=C(C=Cc3scnc3C)CS[C@H]12)c1csc(N)n1`, “inactive”; that for `CC(C)OC(=O)CCCC=CC[C@@H]1[C@H](C=C[C@@H](O)COc2cccc(C(F)(F)F)c2)[C@H](O)C[C@@H]1O`, “inactive”.
On the same count and under the same terms, under `C[C@]12CC[C@@H]3c4ccc(O)cc4C[C@@H](CCCCCCCCCS(=O)CCCC(F)(F)C(F)(F)F)[C@H]3[C@H]1CC[C@H]2O` (stereo partly specified) stands “inactive”.
In the case of `CCCCC1C(=O)N(c2ccccc2)N(c2ccccc2)C1=O`, the Potency entry in test [1], in test [4], in test [7] and in test [6] was “inactive” throughout. Also, the result in the test with Papain (Carica papaya) was inactive.
For `COc1ccc2c3c1OC1C[C@@H](O)C=C[C@@]31CCN(C)C2` (stereo partly specified), in test [1], the Potency result was “inactive”.
On the same count and under the same terms, the result for `O=c1c(-c2ccc(O)cc2)coc2cc(O[C@@H]3O[C@H](CO)[C@H](O)[C@H](O)[C@H]3O)ccc12` reads “inactive”.
Regarding `CCCNC(=O)NS(=O)(=O)c1ccc(Cl)cc1`, the Potency result in test [1], in test [4], in test [7] and in test [6] was “inactive” throughout. In the test with Papain (Carica papaya), the outcome was inactive.
On to `Cc1cccc(C)c1OCC(C)N` (stereo unspecified), for which the Potency result in test [1], in test [4] and in test [6] was “inactive” in each case. Besides, the Potency in test [7] is 13.8 µM (active) and 21.3 µM (active). Further, the call with Papain (Carica papaya) was inactive.
